The panel holds about 83,000 compounds, 20% with a hit somewhere; the sample as a whole holds those more often.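 How to read the values: 0–100, growth inhibition (40 = 60% inhibited); 0, no net growth; -100 to 0, cell death (-40 = 40% of starting cells died; -100 = all dead).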 Values without a mark were called inactive. The source made the active and inactive calls. The calls were made as follows: active = growth percent below 10; inactive = the rest.
Assays:
Test in all cases: NCI-60 one-dose screen, 48 h (100 = growth as untreated, 0 = no growth, -100 = all killed)
Settings in all cases: 10 µM unless noted
[1] = system: NCI-H23 lung
[2] = system: NCI-H226 lung
[3] = system: NCI-H322M lung
[4] = system: HOP-62 NSCLC
[5] = system: NCI-H460 lung
[6] = system: HOP-92 NSCLC
[7] = system: 786-0 renal
[8] = system: COLO 205 colon
[9] = system: DU-145 prostate
[10] = system: K-562 leukemia
[11] = system: MALME-3M melanoma
[12] = system: MDA-MB-231 breast
[13] = system: RXF 393 renal
[14] = system: SF-268 CNS
[15] = system: SF-295 CNS
[16] = system: M14 melanoma
[17] = system: A549/ATCC NSCLC
[18] = system: SF-539 CNS
[19] = system: UACC-257 melanoma

Structure (SMILES) | growth [1] | growth [2] | growth [3] | growth [4] | growth [5] | growth [6] | growth [7] | growth [8] | growth [9] | growth [10] | growth [11] | growth [12] | growth [13] | growth [14] | growth [15] | growth [16] | growth [17] [%] | growth [18] | growth [19] [%]
COc1cc2c(cc1OC)-c1cc(OC)c(OC)cc1C(CN(C)C)C2 (configuration not stated) | 51.8% [100 µM] | 18.4% [100 µM] | 38.9% [100 µM] | -57.2% [100 µM] (active) | 67.7% [100 µM] | 21.4% [100 µM] | 16.9% [100 µM] | 100% [100 µM] | 45.3% [100 µM] | 77.6% [100 µM] | 44.1% [100 µM] | 39.7% [100 µM] | 41.6% [100 µM] | 39% [100 µM] | 4.33% [100 µM] (active) | 69.5% [100 µM] | – | – | –
O=P(O)(O)C(O)(Cc1cccnc1)P(=O)(O)O | 93.1% | 111% | 107% | 94.3% | 111% | 114% | 108% | – | – | – | 113% | 94.1% | 101% | 104% | 111% | 99.6% | 98.8 | 101% | 99.4
CCS(=O)(=O)Nc1cccc(Nc2c3cccc(C)c3nc3c(C)cccc23)c1OC | 11.1% | -6.89% (active) | 49.1% | 8.84% (active) | 3.23% (active) | -11.8% (active) | -42.1% (active) | 27.1% | 2.74% (active) | 8.19% (active) | 21.5% | 59.9% | 34.6% | 20.4% | -7.84% (active) | 17.2% | – | -41.3% (active) | –
CC(=O)C1CCC2C3CC(C)=C4CC(O)CCC4(C)C3CCC12C (configuration not stated) | 99.5% | 93.4% | 103% | 124% | 109% | 102% | 94.3% | – | 119% | 86.1% | – | 101% | 111% | 102% | 113% | 98.1% | 99.6 | 90.7% | 117
CCN(C(=O)CCl)C(C)(C)C(SSSC(c1ccc(Cl)cc1)C(C)(C)N(CC)C(=O)CCl)c1ccc(Cl)cc1 (configuration not stated) | 93.6% | 104% | 87.7% | 86.6% | 81.1% | 47% | 79.7% | 56.8% | 85.5% | 0.579% (active) | 28.9% | 73.7% | 48.6% | 91.1% | 89.5% | -15.9% (active) | – | 87.7% | –
COC(=O)[C@@H](Cc1c[nH]c2ccccc12)NC(=O)/C=C/c1ccccc1 | 39.4% | 60.2% | 33.8% | 19% | 9.94% (active) | 54.6% | 28.8% | 97.3% | 12% | 15.9% | 35.1% | 37.7% | -25.6% (active) | 42.9% | -1.2% (active) | -37.5% (active) | – | -66.8% (active) | –
COc1cc(OC)c(C(=O)/C=C/c2cccc(OC(C)=O)c2)cc1CC=C(C)C | 72.2% | 69.6% | 98.9% | 114% | 89.4% | 56.5% | 91.4% | 111% | 69.2% | 16.5% | 122% | 77.6% | – | 70.4% | 97.7% | 87.6% | – | 90.6% | –
COc1cc2ccc(C(C)=O)cc2cc1OC | 99.5% | 81.4% | 104% | 81.8% | 100% | 86% | 107% | 97.1% | 111% | 118% | 107% | 109% | – | 101% | – | 110% | – | 95.6% | –
CCCCCc1c(C)[nH]c(/C=C2\N=C(c3ccc[nH]3)C=C2Oc2ccc(OC)cc2)c1C | -67.1% [100 µM] (active) | -15.7% [100 µM] (active) | -6.72% [100 µM] (active) | -54.5% [100 µM] (active) | -46.1% [100 µM] (active) | -12.6% [100 µM] (active) | -92.2% [100 µM] (active) | -83.9% [100 µM] (active) | -59.2% [100 µM] (active) | -14.6% [100 µM] (active) | -75.4% [100 µM] (active) | -71.2% [100 µM] (active) | -68.3% [100 µM] (active) | -83.5% [100 µM] (active) | -82.1% [100 µM] (active) | -94.7% [100 µM] (active) | – | – | –
